Screen size: about 5,500 compounds; about 2,000 (36%) were called active. Another 18% or so got no clear call; they are omitted. Rule as the data show it: active = normalized growth mostly below about 0.91 (no sharp cut-off); inconclusive = no clear call, values can overlap the other calls; inactive = mostly above about 0.92. This is one part of the list.
Assay: chemical genetic growth profiling, strain panel (AID 1159580);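 also: tested at 20 µM; growth read once vehicle control cultures reached saturation at 30 °C; 1 = growth at the plate median or of vehicle wells; lower values mean less growth of the strain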
Conditions: S. cerevisiae deletion strains, growth OD

Measured: normalized growth

CN[C@H]1C[C@@H](N)[C@H](O)[C@@H](O[C@@H]2O[C@H](CO)[C@@H]3OC4(O[C@@H]3[C@@H]2O)O[C@H](C(N)CO)[C@H](O)[C@H](O)[C@H]4O)[C@@H]1O (stereo partly drawn)
inactive: locus YHR030C, strain SLT2, hits give low values 1.05 | locus YHR079C, strain IRE1, hits give low values 1.05 | locus YJL095W, strain BCK1, hits give low values 1.05 | locus YJR066W, strain TOR1, hits give low values 0.982 | locus YLR113W, strain HOG1, hits give low values 1.02 | locus YNL183C, strain NPR1, hits give low values 0.969 | locus YOR231W, strain MKK1, hits give low values 1.03 | locus YPL256C, strain CLN2, hits give low values 1.03
